In PubChem BioAssay AID720551 (National Center for Advancing Translational Sciences (NCATS), 2013):
The whole screen tested about 340,000 compounds, of which about 1,300 (0.38%) were called active.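 Rule for the calls: active = maximum activity change below -70%; inconclusive = maximum activity change between -70% and -50%; inactive = maximum activity change above -50%.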 The full list was thinned out, with actives kept by preference.

What follows are compounds tested against Voltage-gated inwardly rectifying potassium channel KCNH2 (Homo sapiens) (UniProt Q12809) (assay: qHTS for Inhibitors of KCHN2 3.1: Wildtype qHTS). Conditions: U2OS, BacMam KCNH2, thallium flux FluxOr; at 1.84 µM; hits give low values.
Sequence of Voltage-gated inwardly rectifying potassium channel KCNH2 (Homo sapiens) (Q12809 whole entry, looked up, canonical isoform): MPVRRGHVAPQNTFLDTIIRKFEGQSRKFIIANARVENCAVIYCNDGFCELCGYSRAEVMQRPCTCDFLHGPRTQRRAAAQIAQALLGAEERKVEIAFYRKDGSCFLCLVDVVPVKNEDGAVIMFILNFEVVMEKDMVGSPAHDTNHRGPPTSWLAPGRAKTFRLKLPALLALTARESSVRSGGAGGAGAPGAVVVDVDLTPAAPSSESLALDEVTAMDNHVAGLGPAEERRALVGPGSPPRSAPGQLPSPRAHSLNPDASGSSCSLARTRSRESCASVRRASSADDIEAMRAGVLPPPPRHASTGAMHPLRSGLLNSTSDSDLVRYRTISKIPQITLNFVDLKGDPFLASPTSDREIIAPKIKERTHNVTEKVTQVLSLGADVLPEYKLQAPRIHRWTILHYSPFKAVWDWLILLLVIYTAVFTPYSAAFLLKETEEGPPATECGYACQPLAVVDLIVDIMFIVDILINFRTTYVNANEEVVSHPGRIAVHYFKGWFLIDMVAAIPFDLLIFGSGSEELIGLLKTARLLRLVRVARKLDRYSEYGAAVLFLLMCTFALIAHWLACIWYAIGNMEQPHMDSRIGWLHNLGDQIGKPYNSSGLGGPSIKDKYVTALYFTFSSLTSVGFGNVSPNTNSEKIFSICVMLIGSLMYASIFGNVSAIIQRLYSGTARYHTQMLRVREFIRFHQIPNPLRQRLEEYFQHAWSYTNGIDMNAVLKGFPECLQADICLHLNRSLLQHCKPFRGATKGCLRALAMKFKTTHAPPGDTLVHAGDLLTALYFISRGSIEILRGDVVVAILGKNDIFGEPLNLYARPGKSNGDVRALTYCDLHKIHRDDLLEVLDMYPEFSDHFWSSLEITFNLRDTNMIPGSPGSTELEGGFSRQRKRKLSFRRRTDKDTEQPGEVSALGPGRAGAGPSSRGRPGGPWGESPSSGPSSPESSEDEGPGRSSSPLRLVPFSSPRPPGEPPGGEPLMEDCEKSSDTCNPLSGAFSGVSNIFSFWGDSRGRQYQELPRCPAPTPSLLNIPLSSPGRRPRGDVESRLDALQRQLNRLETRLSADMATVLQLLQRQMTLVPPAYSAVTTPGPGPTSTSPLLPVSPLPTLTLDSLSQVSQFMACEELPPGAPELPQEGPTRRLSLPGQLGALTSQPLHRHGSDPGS
Text: Many antipsychotic drugs that inhibit the neurotransmitter dopamine also bind to hERG1 channel which might help explain their antipsychotic activity but also produces cardiac side effects. The discovery of the novel KCNH2 3.1 isoform offers a potential new target for the development of antipsychotic drugs without cardiac side effects. This proposal will use a high throughput thallium flux assay developed for KCNH2 to screen compounds that modulate the activity of KCNH2 3.1. The wild type KCNH2 channel will also be screened in parallel to help define the selective modulators of this KCNH2 3.1 potassium channel. The resulting compounds will be validated in electrophysiology experiments. The availability of animal models will allow future testing in vivo for effects on memory and other aspects of animal physiology linked with psychosis. NIH Chemical Genomics Center [NCGC] NIH Molecular Libraries Probe Centers Network [MLPCN] MLPCN Grant: MH096539 Assay Submitter (PI): James Barrow, Johns Hopkins University, Lieber Institute for Brain Development
U2OS cells were resuspended in cell media containing 10% fetal calf serum (FCS) at a concentration of 2 million cells / mL. The solution was treated with the Wild-type virus at 2.03 x 10^8 / mL and allowed to incubate at room temperature in the dark. After 4 hours of incubation, DMEM + 10% fetal bovine serum (FBS) was added to the cell solution. Three microliter was then dispensed into a 1536 tissue culture treated black assay plates which were incubated overnight at 37 C. Two microliter of loading buffer (HBSS + HEPES + Red40 dye quencher + FluxOr dye) was added and the assay plates were incubated for 45 min at room temperature in the dark. […] A stimulation buffer was added to the plate and the second kinetic read (2 min) was obtained. The rate constant was calculated from the kinetic reads and normalized to the positive and negative DMSO controls.
% is set by controls: 0 for no effect and ±100 for the full control effect.

| SMILES | activity change |
| --- | --- |
| COC(=O)C(Cc1c[nH]c2ccccc12)NC(=O)CCNC(=O)c1ccco1 (stereo unspecified) | 0.0904% (inactive) |
| O=C(Oc1ccc(-c2nc(-c3ccccn3)no2)cc1)c1ccccc1 | -11.6% (inactive) |
| COc1ccc(C(CNC(=O)CSc2ccccc2)N2CCOCC2)cc1 (stereo unspecified) | -6.03% (inactive) |
| COc1ccc(CN2CCC(c3nc4ccc(Cl)cc4[nH]3)CC2)cc1 | -96.7% (active) |
| O=C(NCc1ccco1)c1sc2cccc(F)c2c1Cl | -25.2% (inactive) |
| Cc1cc(=O)c2ccc(NC(=O)c3ccccc3)cc2[nH]1 | 13.6% (inactive) |
| CCC(c1nnnn1Cc1ccco1)N(Cc1cc2cc(OC)ccc2[nH]c1=O)C1CCCCC1 (stereo unspecified) | 0.509% (inactive) |
| O=C(COC(=O)Cc1ccc(Cl)cc1Cl)NCc1ccco1 | 5.01% (inactive) |
| Cc1csc(=O)n1CCC(=O)OCC(=O)Nc1ccc(N2CCOCC2)cc1 | -7.46% (inactive) |
| CCOc1ccc(NC(=O)CN2CCN(CC(=O)Nc3ccc(OC)cc3)CC2)cc1 | -141% (active) |
| CCOc1ccc(S(=O)(=O)NCCC(=O)NNC(=O)c2ccc(F)cc2)cc1 | -9.08% (inactive) |
| CC1CN(C(=O)CCC(=O)NC2CCN(Cc3ccccc3)CC2)c2ccccc2O1 (stereo unspecified) | 16.1% (inactive) |
| O=C(CCc1ccccc1Cl)Nc1ccc(S(=O)(=O)Nc2nccs2)cc1 | -79.2% (active) |
| CCOC(=O)C(C(=O)c1ccccc1)C(c1ccccc1)c1nccc2ccccc12 (stereo unspecified) | 3.11% (inactive) |
| CC1(C)CC(=O)C=C(c2ccc(COC(=O)c3cc(F)cc(F)c3)cc2)C1=O | -3.02% (inactive) |
| CCOc1ccc(C2c3[nH]c4ccccc4c3CCN2Cc2cn(CC)nc2C)cc1 (stereo unspecified) | 23.4% (inactive) |
| CCN(CC)C(=O)C1=C(C)N(Cc2ccc(F)cc2)C(=O)C(CC(=O)NCc2cccc3ccccc23)C1 (stereo unspecified) | 6.51% (inactive) |
| Cc1ccc(OCC(=O)Nc2ccccc2C(=O)NC2CC2)cc1 | 36.5% (inactive) |
| CN(C)C1=NC[C@H](Cc2ccccc2)N1CCc1ccc(F)cc1 | -88.4% (active) |

| SMILES | activity change |
| --- | --- |
| COc1ccccc1C(=O)OCC(=O)NCCNC(=O)COC(=O)c1ccccc1OC | -4.76% (inactive) |
| Cc1cccc(C(=O)NC2CCN(CC(=O)Nc3cccc(Cl)c3)CC2)c1 | 47.4% (inactive) |
| O=C(NCCN1CCOCC1)c1ccc2c(c1)N(Cc1cccc(Cl)c1)C(=O)c1ccccc1S2(=O)=O | 2.54% (inactive) |
| C=CCn1nc(C(=O)OCC)cc1-c1sc(NC(=O)c2ccccc2)nc1C | 41.9% (inactive) |
| COc1cccc(NC(=O)CN2CCN(CC(=O)Nc3ccccc3Cl)CC2)c1 | 19.7% (inactive) |
| CCn1c(C)nc2c1C(=O)c1ccccc1C2=O | -229% (active) |
| Cc1nc2nc[nH]n2c(=O)c1NC(=O)c1cccc(OCC(C)C)c1 | -180% (active) |
| CC1(C)NC(=O)N(CC(=O)Nc2ccc(-c3ccccc3)cc2)C1=O | -12.6% (inactive) |
| O=C1c2ccccc2C(O)N1Cc1ccccc1Cl (stereo unspecified) | 23.3% (inactive) |
| COc1ccc(-n2nnnc2CNC(=O)c2ccc3ccccc3c2)cc1 | -0.166% (inactive) |
| CN(C(=O)c1cccc(NC(=O)Cc2cccc([N+](=O)[O-])c2)c1)C1CCCCC1 | -17.3% (inactive) |
| CCc1ccc2ncc(C(=O)c3ccccc3)c(N3CCOCC3)c2c1 | 5.15% (inactive) |
| O=C(c1ccc(CS(=O)Cc2ccccc2Cl)o1)N1CCN(c2ccccc2)CC1 (stereo unspecified) | 7.11% (inactive) |
| O=C1OCCC1=COCCCCOC=C1CCOC1=O | 0.218% (inactive) |
| OCC1OC(n2cnc3c(N4CCCC4)ncnc32)C(O)C1O (stereo unspecified) | -11.6% (inactive) |
| CC1CCc2[nH]c3ccc(C(=O)N(C)CC(=O)Nc4cccc(F)c4)cc3c2C1 (stereo unspecified) | 2.89% (inactive) |
| O=C(CN1CCN(C(=O)c2ccco2)CC1)Nc1ccc2c(c1)OCO2 | -4.79% (inactive) |
| O=S(=O)([N-]c1nc2ccccc2nc1-[n+]1ccc(Cc2ccccc2)cc1)c1ccc(Br)s1 | 8.23% (inactive) |
| COc1cccc(CC2(CO)CCCN(CC3=Cc4cc(OC)ccc4OC3)C2)c1 (stereo unspecified) | 8.29% (inactive) |

| SMILES | activity change |
| --- | --- |
| O=c1[nH]nc(Cc2ccccn2)c2ccccc12 | -160% (active) |
| CCOC(=O)CNC(=O)CN1C(=O)CCSc2ccccc21 | 10.6% (inactive) |
| CCOC(=O)C1CCN(C(=O)Nc2cccc(OC)c2)CC1 | -8.37% (inactive) |
| Cc1cn([C@H]2C[C@H](O)[C@@H](CNC(=O)[C@H](N)Cc3cccnc3)O2)c(=O)[nH]c1=O | -1.56% (inactive) |
| CN(C)CCNC(=O)/C(=C/c1cccc([N+](=O)[O-])c1)NC(=O)c1ccccc1 | -79.1% (active) |
| CC(C)CC(=O)c1c[nH]c(C(=O)NCc2ccccc2)c1 | 0.798% (inactive) |
| CCN(CC)C(=O)C1=C(C)N(Cc2ccc(C(C)(C)C)cc2)C(=O)C(CC(=O)NCc2cccc3ccccc23)C1 (stereo unspecified) | -4.42% (inactive) |
| Cc1ccc(Nc2nc(N)nc(CN3CCN(Cc4ccccc4)CC3)n2)cc1Cl | -75.8% (active) |
| COc1ccc2c(Cl)c(C(=O)NCc3ccco3)sc2c1 | -70.1% (active) |
| C[C@@H]1CN([C@H](C)CO)C(=O)c2cc(-c3ccc(F)cc3)cnc2O[C@H]1CN(C)C(=O)c1ccc(F)cc1 | 16.3% (inactive) |
| C=CCNC(=S)N1CCc2[nH]c3ccccc3c2C1 | 1.48% (inactive) |
| Cc1c(C(=O)NNC(=O)c2ccncc2)oc2ccccc12 | -13.1% (inactive) |
| COCCCNc1nc2c(-c3cccc(C(F)(F)F)c3)nnn2c2ccccc12 | -4.14% (inactive) |
| CC1CCC2(CC1)NC(=O)N(CC(=O)NCc1ccco1)C2=O (stereo unspecified) | 5.92% (inactive) |
| CCOCCCN(C)C1CCN(C(=O)c2oc3ccccc3c2NC(=O)Cc2cccc([N+](=O)[O-])c2)CC1 | -97.4% (active) |
| CN(C)CCN(C(=O)CN1C(=O)c2ccccc2C1=O)c1nc2cc3c(cc2s1)OCCO3 | 8.23% (inactive) |
| O=C(NCc1nnnn1-c1ccc(Cl)cc1)c1ccc2c(c1)OCO2 | -76.9% (active) |
| N#CCSc1ccccc1NC(=O)CN1C(=O)NC(CCc2ccccc2)C1=O (stereo unspecified) | -4.38% (inactive) |
